# In PubChem BioAssay (NCI):
# About 83,000 compounds went through this panel and 20% of them were active in at least one assay; those are over-represented in the sample as a whole.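 Cells were grown in 96-well plates and exposed to the test compound at a single concentration for 48 hours; results are reported as percent growth, with values below 10 considered active.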 Unmarked numbers belong to inactive results. Active and inactive are the calls of the source.
# Legend:
# Assay in all cases: NCI-60 one-dose screen, 48 h (100 = growth as untreated, 0 = no growth, -100 = all killed)
# Conditions in all cases: 10 µM unless noted
# SK-MEL-2 melanoma = tested on: SK-MEL-2 melanoma
# EKVX NSCLC = tested on: EKVX NSCLC
# SN12C renal = tested on: SN12C renal
# UO-31 renal = tested on: UO-31 renal
# TK-10 renal = tested on: TK-10 renal
# ACHN renal = tested on: ACHN renal
# CAKI-1 renal = tested on: CAKI-1 renal
# A498 renal = tested on: A498 renal
# CCRF-CEM leukemia = tested on: CCRF-CEM leukemia
# MOLT-4 leukemia = tested on: MOLT-4 leukemia
# SR leukemia = tested on: SR leukemia
# RPMI-8226 leukemia = tested on: RPMI-8226 leukemia
# OVCAR-8 ovarian = tested on: OVCAR-8 ovarian
# OVCAR-5 ovarian = tested on: OVCAR-5 ovarian
# OVCAR-4 ovarian = tested on: OVCAR-4 ovarian
# SK-OV-3 ovarian = tested on: SK-OV-3 ovarian
# IGROV1 ovarian = tested on: IGROV1 ovarian
# OVCAR-3 ovarian = tested on: OVCAR-3 ovarian
# HS 578T breast = tested on: HS 578T breast
# NCI/ADR-RES ovarian = tested on: NCI/ADR-RES ovarian
SMILES,growth (SK-MEL-2 melanoma),growth (EKVX NSCLC),growth (SN12C renal),growth (UO-31 renal),growth (TK-10 renal),growth (ACHN renal),growth (CAKI-1 renal),growth (A498 renal),growth (CCRF-CEM leukemia),growth (MOLT-4 leukemia),growth (SR leukemia),growth (RPMI-8226 leukemia),growth (OVCAR-8 ovarian),growth (OVCAR-5 ovarian),growth (OVCAR-4 ovarian),growth (SK-OV-3 ovarian),growth (IGROV1 ovarian),growth (OVCAR-3 ovarian),growth (HS 578T breast),growth (NCI/ADR-RES ovarian)
CC1(C)O[C@H]2OC3CCC(=O)CC3(O)[C@H]2O1 (stereo not given in full),102%,112%,103%,79.5%,97.7%,110%,101%,95.1%,106%,112%,107%,96%,98.2%,107%,110%,94.9%,108%,104%,97%,102%
COc1ccc(NC(=O)c2sc3nc(C)c(C(O)c4ccccc4)cc3c2N)cc1 (stereo not given),46.5%,40.4%,36.1%,43.4%,52.6%,45.2%,42.4%,-1.83% (active),7.85% (active),12.5%,4.79% (active),11.8%,27.6%,37.9%,78%,24.1%,36.6%,8.68% (active),22.8%,10.6%
N/C(=N\c1nc2ccccc2s1)NC(=NC1CCCCC1)NC1CCCCC1,41%,45.7%,33.8%,20.1%,69.2%,17.1%,23.2%,45.8%,-1.74% (active),4% (active),8.88% (active),-30.4% (active),4.41% (active),24.6%,26.7%,74.9%,14.4%,57.6%,37.8%,15%
N#Cc1c(-c2ccccc2)c(C#N)c2c(C#N)c(N)nn2c1N,9.95% (active),47.3%,51.7%,52.1%,67%,60.9%,47%,-8.04% (active),13.3%,11.7%,2.65% (active),21.2%,61.1%,78%,57.7%,62.2%,31.9%,15.5%,27.4%,29.9%
CCCCCCCCNc1cc2c3c(c1)CCCN3CCC2,-46.6% (active),10%,9.8% (active),61%,41.7%,30.9%,38.6%,80.2%,42.8%,27.5%,26%,12.3%,15.8%,17.6%,35.2%,10.7%,29.7%,4.22% (active),23.3%,70.7%
C[C@@H](CO)[C@@H]1CC[C@]2(C(=O)N3CCN(C)CC3)CC[C@]3(C)[C@H](CC[C@@H]4[C@@]5(C)CC[C@H](O)C(C)(C)[C@@H]5CC[C@]43C)[C@@H]12,90.1%,88.4%,71.9%,64.7%,113%,89.6%,78.2%,89%,-5.45% (active),39.2%,-12.4% (active),38.2%,80.3%,101%,78.3%,108%,74%,87.7%,85.2%,84.5%
O=C(/C=C/c1ccc(Br)cc1)c1ccc(-n2cc(CN3CCN(c4cc5c(cc4F)c(=O)c(C(=O)O)cn5C4CC4)CC3)nn2)cc1,97.2%,90.7%,44.9%,65.7%,91.4%,93.7%,64.4%,57.4%,56.3%,67.7%,16.6%,34.2%,79%,99.5%,91.4%,78.4%,74.2%,95.9%,83.6%,102%
CCOC(=O)c1c(C)c2c(n1C)CSc1cc(S(=O)(=O)c3ccccc3)c(=O)[nH]c1-2,30.7% [100 µM],14.7% [100 µM],24.8% [100 µM],22.7% [100 µM],24.8% [100 µM],25.9% [100 µM],26.3% [100 µM],44.9% [100 µM],29.2% [100 µM],41.5% [100 µM],45% [100 µM],28.9% [100 µM],34.4% [100 µM],62.4% [100 µM],26.4% [100 µM],26.8% [100 µM],30.6% [100 µM],18.5% [100 µM],53.6% [100 µM],18.6% [100 µM]
